Data as given in PubChem BioAssay AID1159580 (chemical genetic matrix, 2015).
Screen size: about 5,500 compounds; about 2,000 (36%) were called active. Inconclusive results (about 18%) are left out. Cut-off read from the data, not from the text of the source: active = normalized growth mostly below about 0.91 (no sharp cut-off); inconclusive = no clear call, values can overlap the other calls; inactive = mostly above about 0.92. Some of the results follow.

Assay: chemical genetic growth profiling, strain panel (AID 1159580);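 note: tested at 20 µM; growth read once vehicle control cultures reached saturation at 30 °C; 1 = growth at the plate median or of vehicle wells; lower values mean less growth of the strain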
Details: growth OD

Measured: normalized growth

CNC(=O)Oc1ccccc1OC(C)C
inactive: S. cerevisiae deletion strains, locus YJR043C, strain POL32, active compounds read low 1.01 | S. cerevisiae deletion strains, locus YJR075W, strain HOC1, active compounds read low 1.02 | S. cerevisiae deletion strains, locus YKL009W, strain mrt4, active compounds read low 0.986 | S. cerevisiae deletion strains, locus YKL068W, active compounds read low 0.991 | S. cerevisiae deletion strains, locus YKL085W, strain MDH1 (second series), active compounds read low 0.982 | S. cerevisiae deletion strains, locus YKL085W, strain MDH1, active compounds read low 0.982 | S. cerevisiae deletion strains, locus YKL160W, strain elf1, active compounds read low 0.996 | S. cerevisiae deletion strains, locus YKL190W, strain CNB1, active compounds read low 1.01 | S. cerevisiae deletion strains, locus YKR001C, strain vps1, active compounds read low 0.99 | S. cerevisiae deletion strains, locus YKR026C, strain gcn3, active compounds read low 0.993 | S. cerevisiae deletion strains, locus YKR091W, strain srl3, active compounds read low 0.989 | S. cerevisiae deletion strains, locus YLL001W, strain dnm1, active compounds read low 0.995 | S. cerevisiae deletion strains, locus YLL026W, active compounds read low 0.986 | S. cerevisiae deletion strains, locus YLL041C, strain sdh2, active compounds read low 0.994 | S. cerevisiae deletion strains, locus YLR027C, strain aat2, active compounds read low 0.995 | S. cerevisiae deletion strains, locus YLR039C, strain RIC1, active compounds read low 1.05 | S. cerevisiae deletion strains, locus YLR058C, strain SHM2, active compounds read low 1.02 | S. cerevisiae deletion strains, locus YLR102C, strain apc9, active compounds read low 0.988 | S. cerevisiae deletion strains, locus YLR221C, strain rsa3, active compounds read low 0.986 | S. cerevisiae deletion strains, locus YLR258W, strain gsy2, active compounds read low 0.984 | S. cerevisiae deletion strains, locus YLR262C, strain YPT6 (second series), active compounds read low 1.01 | S. cerevisiae deletion strains, locus YLR262C, strain YPT6, active compounds read low 1.06 | S. cerevisiae deletion strains, locus YLR268W, strain sec22, active compounds read low 0.99 | S. cerevisiae deletion strains, locus YLR320W, strain mms22, active compounds read low 0.987 | S. cerevisiae deletion strains, locus YLR330W, strain CHS5, active compounds read low 1.02 | S. cerevisiae deletion strains, locus YLR342W, strain FKS1 (second series), active compounds read low 1 | S. cerevisiae deletion strains, locus YLR342W, strain FKS1, active compounds read low 0.99 | S. cerevisiae deletion strains, locus YLR357W, strain rsc2, active compounds read low 0.953 | S. cerevisiae deletion strains, locus YLR370C, strain arc18, active compounds read low 0.992 | S. cerevisiae deletion strains, locus YLR371W, strain rom2, active compounds read low 0.987 | S. cerevisiae deletion strains, locus YLR384C, strain iki3, active compounds read low 0.99 | S. cerevisiae deletion strains, locus YLR418C, strain cdc73, active compounds read low 0.97 | S. cerevisiae deletion strains, locus YML016C, strain PPZ1, active compounds read low 1.03 | S. cerevisiae deletion strains, locus YML032C, strain rad52, active compounds read low 0.989 | S. cerevisiae deletion strains, locus YML120C, strain ndi1, active compounds read low 0.986 | S. cerevisiae deletion strains, locus YML124C, strain tub3, active compounds read low 0.991 | S. cerevisiae deletion strains, locus YMR058W, strain fet3, active compounds read low 0.989 | S. cerevisiae deletion strains, locus YMR078C, strain ctf18, active compounds read low 0.985 | S. cerevisiae deletion strains, locus YMR125W, strain sto1, active compounds read low 0.957 | S. cerevisiae deletion strains, locus YMR129W, active compounds read low 0.995 | S. cerevisiae deletion strains, locus YMR205C, strain PFK2, active compounds read low 0.984 | S. cerevisiae deletion strains, locus YMR223W, strain ubp8, active compounds read low 0.986 | S. cerevisiae deletion strains, locus YMR231W, strain pep5, active compounds read low 0.988 | S. cerevisiae deletion strains, locus YMR263W, strain SAP30, active compounds read low 1.03 | S. cerevisiae deletion strains, locus YMR307W, strain GAS1, active compounds read low 0.988 | S. cerevisiae deletion strains, locus YNL067W, strain RPL9B, active compounds read low 1.03 | S. cerevisiae deletion strains, locus YNL071W, strain lat1, active compounds read low 1 | S. cerevisiae deletion strains, locus YNL128W, strain TEP1, active compounds read low 1.02 | S. cerevisiae deletion strains, locus YNL153C, strain GIM3, active compounds read low 1.02 | S. cerevisiae deletion strains, locus YNL209W, strain ssb2, active compounds read low 0.994 | S. cerevisiae deletion strains, locus YNL233W, strain BNI4, active compounds read low 0.982 | S. cerevisiae deletion strains, locus YNL248C, strain rpa49, active compounds read low 0.979 | S. cerevisiae deletion strains, locus YNL250W, strain rad50, active compounds read low 0.979 | S. cerevisiae deletion strains, locus YNL271C, strain bni1, active compounds read low 0.968 | S. cerevisiae deletion strains, locus YNL298W, strain CLA4, active compounds read low 0.98 | S. cerevisiae deletion strains, locus YNL307C, strain MCK1, active compounds read low 0.992 | S. cerevisiae deletion strains, locus YNL322C, strain KRE1 (second series), active compounds read low 0.98 | S. cerevisiae deletion strains, locus YNL322C, strain KRE1, active compounds read low 1.01 | S. cerevisiae deletion strains, locus YNR049C, strain mso1, active compounds read low 0.989 | S. cerevisiae deletion strains, locus YNR052C, strain pop2, active compounds read low 0.986 | S. cerevisiae deletion strains, locus YOL006C, strain TOP1, active compounds read low 1.06 | S. cerevisiae deletion strains, locus YOL012C, strain htz1 0.953 | S. cerevisiae deletion strains, locus YOL147C, strain pex11, active compounds read low 0.993 | S. cerevisiae deletion strains, locus YOR001W, strain rrp6, active compounds read low 0.998 | S. cerevisiae deletion strains, locus YOR061W, strain CKA2, active compounds read low 1.01 | S. cerevisiae deletion strains, locus YOR069W, strain VPS5, active compounds read low 1.01 | S. cerevisiae deletion strains, locus YOR070C, strain gyp1, active compounds read low 0.986 | S. cerevisiae deletion strains, locus YOR080W, strain dia2, active compounds read low 0.963 | S. cerevisiae deletion strains, locus YOR083W, strain WHI5, active compounds read low 0.995 | S. cerevisiae deletion strains, locus YOR106W, strain vam3, active compounds read low 0.991 | S. cerevisiae deletion strains, locus YOR136W, strain idh2, active compounds read low 0.992 | S. cerevisiae deletion strains, locus YOR144C, strain elg1, active compounds read low 0.995 | S. cerevisiae deletion strains, locus YOR184W, strain ser1, active compounds read low 0.991 | S. cerevisiae deletion strains, locus YOR265W, strain rbl2, active compounds read low 0.985 | S. cerevisiae deletion strains, locus YOR270C, strain vph1, active compounds read low 1 | S. cerevisiae deletion strains, locus YOR290C, strain snf2, active compounds read low 1 | S. cerevisiae deletion strains, locus YOR316C, strain cot1, active compounds read low 0.992 | S. cerevisiae deletion strains, locus YPL051W, strain arl3, active compounds read low 0.995 | S. cerevisiae deletion strains, locus YPL055C, strain LGE1, active compounds read low 1.03 | S. cerevisiae deletion strains, locus YPL078C, strain atp4, active compounds read low 0.998 | S. cerevisiae deletion strains, locus YPL106C, strain sse1, active compounds read low 0.98 | S. cerevisiae deletion strains, locus YPL240C, strain hsp82, active compounds read low 1 | S. cerevisiae deletion strains, locus YPL241C, strain CIN2, active compounds read low 1.01 | S. cerevisiae deletion strains, locus YPR119W, strain clb2, active compounds read low 0.994 | S. cerevisiae deletion strains, locus YPR141C, strain kar3, active compounds read low 0.978 | S. cerevisiae deletion strains, locus YPR163C, strain tif3, active compounds read low 0.987 | S. cerevisiae deletion strains, locus YPR167C, strain met16, active compounds read low 0.989 | S. cerevisiae deletion strains, strain wtn01, active compounds read low 0.984 | S. cerevisiae strains, strain wild type, active compounds read low 1.01
